An excerpt weighted towards active compounds, which were near 27% of everything screened.
CYP2C9 inhib – blocks human cytochrome P450 2C9; P11712; CYP2C9 Supersomes, luciferin-H conversion, luminescence; inhibition, % at 5 µM; 96,000 tested, 20% active;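 active = blocking of liver enzyme CYP2C9 beyond about 50% at 5 µM, limit read from the data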
Target sequence (P11712 whole entry, looked up): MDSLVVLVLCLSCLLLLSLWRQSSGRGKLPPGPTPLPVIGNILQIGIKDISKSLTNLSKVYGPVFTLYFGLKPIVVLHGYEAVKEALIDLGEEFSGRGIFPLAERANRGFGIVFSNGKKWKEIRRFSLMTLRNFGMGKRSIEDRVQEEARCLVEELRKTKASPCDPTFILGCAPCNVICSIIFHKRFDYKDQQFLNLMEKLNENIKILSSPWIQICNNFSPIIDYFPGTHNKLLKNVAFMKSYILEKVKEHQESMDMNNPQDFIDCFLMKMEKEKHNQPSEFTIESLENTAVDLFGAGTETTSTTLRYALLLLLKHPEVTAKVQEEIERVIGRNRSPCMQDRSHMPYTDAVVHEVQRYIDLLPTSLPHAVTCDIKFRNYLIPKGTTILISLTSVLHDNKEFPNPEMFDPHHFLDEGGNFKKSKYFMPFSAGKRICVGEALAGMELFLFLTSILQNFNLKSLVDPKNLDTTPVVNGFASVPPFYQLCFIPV
CYP2C9 act – CYP2C9 (human) activation. P11712. recombinant CYP2C9, luciferin-H conversion, luminescence; active compounds read high; factor 1 = untreated enzyme, 0 = blocked. activation factor at 5 µM. 96,000 tested, 1.4% active. AID 1024;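 active = activation factor of 2 or more for CYP2C9 at a 5 µM dose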;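 note: 0 = sulfaphenazole-blocked wells and 1 = vehicle-only wells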
Cav32 inh – human Cav3.2 channel inhibition, primary screen; O95180; Cav3.2-expressing cells, Fluo-4 calcium fluorescence FDSS; active compounds read low; B-score at 10 µM; 100,000 tested, 4% active;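 active = single-dose well whose peak fluorescence ratio is a statistical outlier from its plate by either plate-standardised score or position-corrected B-score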
CYP2C19 activ – increases human CYP2C19 enzyme activity. P33261. activation factor at 5 µM. recombinant CYP2C19, luciferin-H EGE luminescence; active compounds read high; 0 = fully inhibited enzyme, 1 = untreated enzyme. 96,000 tested, under 10 active;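 active = activation factor of at least 2 at 5 µM in the primary screen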;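 note: 0 = wells with 2.5 mM tranylcypromine and 1 = vehicle-only wells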
CYP2C19 inhib – blocks human cytochrome P450 2C19. CYP2C19 Supersomes, luciferin-H EGE luminescence, 30 min. P33261. 96,000 tested, 21% active. AID 778. inhibition, % at 5 µM;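 active = CYP2C19 inhibition above a set limit at 5 µM in the primary screen, cut at about 50% in these data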;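 note: plate controls were negative control wells for no effect and 2.5 mM tranylcypromine positive control for full effect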
Active calls of the source: *.

Clc1ncccc1-c1nc2ccccc2n1Cc1ccccc1 was read as CYP2C9 inhib 21, CYP2C9 act 0.8, Cav32 inh 0.043, CYP2C19 activ 0.8 and CYP2C19 inhib 25.
COc1ccccc1N(C)S(=O)(=O)c1ccc(C(=O)NC(C)(C)C)cc1 was read as CYP2C9 inhib 73*, CYP2C9 act 0.3, CYP2C19 activ 0.7 and CYP2C19 inhib 27.
`Cc1ccc(NC(=O)c2ccc3ccccc3n2)nc1` gave CYP2C9 inhib 29, CYP2C9 act 0.7, Cav32 inh -0.58, CYP2C19 activ 0.8 and CYP2C19 inhib 16.
O=C(NCCC1=CCCCC1)c1ccc2c(=O)n3c(nc2c1)CCCCC3 was read as CYP2C9 inhib 94*, CYP2C9 act 0.1, Cav32 inh -1.1, CYP2C19 activ 0.3 and CYP2C19 inhib 75*.
COc1ccccc1NC(=O)c1sc2nc(Cc3ccccc3)cc(C(F)(F)F)c2c1N was read as CYP2C9 inhib 22, CYP2C9 act 0.8, Cav32 inh -1.7, CYP2C19 activ 0.8 and CYP2C19 inhib 21.
`Cc1ccc(Oc2ncccc2/C=N/OCc2ccc(Cl)c(Cl)c2)cc1` gave CYP2C9 inhib -17, CYP2C9 act 1.2, CYP2C19 activ 1.2 and CYP2C19 inhib -15.
For Cc1cc(NC(=O)NC2CCCN2S(=O)(=O)c2ccc(Cl)cc2)no1 (configuration not stated) the results were CYP2C9 inhib 60*, CYP2C9 act 0.4, Cav32 inh 0.27, CYP2C19 activ 0.2 and CYP2C19 inhib 80*.
Screening Cc1ccc(N(C(=O)Cn2nnc3ccccc32)C(C(=O)NCc2ccco2)c2cccnc2)cc1 (configuration not stated) returned CYP2C9 inhib 6, CYP2C9 act 0.9, Cav32 inh 1.4, CYP2C19 activ 0.3 and CYP2C19 inhib 65*.
For CCOC(=O)C1=C(C)NC(C)=C(C(=O)OCC)C1C(=O)OCC(=O)N1CCCCC1CC (configuration not stated) the results were CYP2C9 inhib 67*, CYP2C9 act 0.3, Cav32 inh -0.88, CYP2C19 activ 0.4 and CYP2C19 inhib 62*.
For COc1cccc(NC(=O)COC(=O)c2ccc(S(=O)(=O)NCc3ccco3)cc2)c1 the results were CYP2C9 inhib 86*, CYP2C9 act 0.1, Cav32 inh -0.47, CYP2C19 activ 0.9 and CYP2C19 inhib 7.
COc1cc(C(=O)N2CCN(C/C=C/c3ccccc3)CC2)cc(OC)c1OC was read as Cav32 inh 3.2.
CCOc1ccc(N2C(=O)CC(SC(=NC)Nc3ccc(F)cc3)C2=O)cc1 (configuration not stated) was read as Cav32 inh -2.5.
For Cn1c(CN2CCCC2)nc2cc(NC(=O)c3ccco3)ccc21 the results were CYP2C9 inhib -4, CYP2C9 act 1, Cav32 inh 0.68, CYP2C19 activ 1.1 and CYP2C19 inhib -14.
Cc1nn2c(N3CCN(C4CCCC4)CC3)cc(C(C)(C)C)nc2c1-c1ccccc1 was read as CYP2C9 inhib 31, CYP2C9 act 0.7, Cav32 inh 0.091, CYP2C19 activ 1.1 and CYP2C19 inhib -5.
CS(=O)(=O)c1ccc(CNC(=O)C2(C(F)(F)F)C/C(=C\Cc3ccccc3)CCCO2)cc1 (configuration not stated) was read as Cav32 inh -2.1.
Screening COc1ccc(C2NC(=O)NC(c3ccccc3)=C2c2nc3ccccc3s2)cc1 (configuration not stated) returned CYP2C9 inhib 36, CYP2C9 act 0.6, Cav32 inh -5.8*, CYP2C19 activ 0.7 and CYP2C19 inhib 26.
`CCCCN(CCCNc1ncnc2nc[nH]c12)c1ccccc1` gave CYP2C9 inhib 56*, CYP2C9 act 0.4, Cav32 inh -1.1, CYP2C19 activ 0.8 and CYP2C19 inhib 19.
COC(=O)c1ccc(CSc2ccc3nnc(-c4cccnc4)n3n2)o1 was read as CYP2C9 inhib 36, CYP2C9 act 0.6, CYP2C19 activ 0.6 and CYP2C19 inhib 36.
For CCCNC(=O)CN(c1ccc(F)cc1)S(=O)(=O)c1ccc2c(c1)OCCO2 the results were CYP2C9 inhib 85*, CYP2C9 act 0.2, Cav32 inh 0.15, CYP2C19 activ 0.2 and CYP2C19 inhib 81*.
`COc1ccc(C2Nc3ccccc3C(=O)N2c2ccccc2)cc1COc1ccccn1` (configuration not stated) gave CYP2C9 inhib 59*, CYP2C9 act 0.4, Cav32 inh 0.18, CYP2C19 activ 0.7 and CYP2C19 inhib 30.
Screening CC1CC(C)CN(CC(C)(C)NS(=O)(=O)c2ccc(Cl)cc2)C1 (configuration not stated) returned CYP2C9 inhib 56*, CYP2C9 act 0.4, Cav32 inh -0.017, CYP2C19 activ 0.2 and CYP2C19 inhib 76*.
